Test results: PubChem BioAssay AID743279 (National Center for Advancing Translational Sciences (NCATS), 2014)
Out of some 360,000 compounds screened, about 17,000 (4.7%) were called active. Inconclusive results (about 5%) are left out. This is one part of a sample in which actives are shown more often than they occur. Values without a mark were called inactive. Rule as the data show it: active = activity change below about -50%; inconclusive = mostly about -30% to -49%; inactive = weaker than that.
% is scaled to controls: 0 for no effect and ±100 for the full control effect.

Assay: qHTS for Inhibitors of Inflammasome Signaling: IL-1-beta AlphaLISA Primary Screen
Conditions: THP-1 LPS/ATP IL-1B secretion, 16 h; at 57.5 µM, stronger effect = lower value
Outline: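 THP-1 cells pretreated 1 hr with compounds (up to 57.5 uM final), then stimulated with LPS (250 ng/mL final) plus ATP (1.25 mM final); secreted IL-1B measured by AlphaLISA after 16 hr, decreased signal indicating inhibition.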
In the case of COCc1[nH]nc2c1C(C1C=CCCC1)C(C#N)=C(N)O2 (centres undefined), the activity change is reported as -72.1% (active). In the case of CCn1c(SCC(=O)Nc2ccc(Br)cc2)nc2sc3c(c2c1=O)CCN(C)C3, the activity change is reported as -54.3% (active). O=C(NCc1ccc(F)cc1)c1cc(C2CCCCN2C(=O)C2CCCCC2)on1 (centres undefined) gave an activity change of -0.0267%. For COc1nc(N=C(N)N)nc2c(C)cccc12, the activity change was -63.3% (active). For Cc1cc(Cl)ccc1C(=O)C1CCCN(C(=O)c2ccc3c(c2)OCO3)C1 (centres undefined), the activity change was -15.9%. In the case of O=C(COC(=O)c1ccccc1NC(=O)c1ccco1)Nc1ccc2c(c1)OC(F)(F)O2, the activity change is reported as 22.1%. For O=C(CC1SC(=Nc2ccccc2)N(Cc2ccccn2)C1=O)Nc1cccc(Cl)c1 (centres undefined), the activity change was -60.7% (active). With Cc1ccnc(SC2CC(=O)N(c3ccccc3)C2=O)n1 (centres undefined) the activity change was -12.7%. Work on CCN1C(=O)CS/C1=N\c1nccs1 yielded an activity change of -5.9%. Work on Cc1cc(C)cc(OCC(=O)NCc2cc(C)nc3ccccc23)c1 yielded an activity change of 14.8%. With COc1ccc(Nc2ccc3ccccc3c2)cc1 the activity change was -4.37%. For O=C(Nc1cccc(-c2nc3ncccc3o2)c1)c1ccco1, the activity change was -57% (active). Molecule C[C@H]1CN([C@@H](C)CO)C(=O)CCCn2cc(nn2)CO[C@@H]1CN(C)S(=O)(=O)c1ccccc1C#N has an activity change of 4.98%. Work on O=C(Nc1ccncc1)c1ccc([N+](=O)[O-])cc1Cl yielded an activity change of -15%. Work on CC(Oc1ccc(F)cc1)C(=O)Nc1cc(S(=O)(=O)N2CCOCC2)ccc1N1CCN(C)CC1 (centres undefined) yielded an activity change of -9.51%. For N#C/C(=C\c1ccccc1C(F)(F)F)C(=O)Nc1ccccc1F, the activity change was -50.4% (active). With COc1cc(OC)nc(S(C)(=O)=O)n1 the activity change was -95.5% (active). For COc1ccc(C(CNC(=O)c2cccc(S(=O)(=O)Nc3ccc(Br)cc3)c2)N(C)C)cc1 (centres undefined), the activity change was -12.1%. For Cc1ccc(N2NC(=O)/C(=C/C=C/c3ccco3)C2=O)cc1C, the activity change was -62.6% (active). In the case of Cc1cc(C)cc(NC(=O)C2CCCN(S(=O)(=O)c3ccc4[nH]c(=O)ccc4c3)C2)c1 (centres undefined), the activity change is reported as -11.9%. Cc1noc(C)c1-c1ccc(C(=O)NCc2ccncc2)c2occc12 showed an activity change of 60.8%. In the case of COc1ccc2nc(N3CCN(C(=O)c4ccc([N+](=O)[O-])o4)CC3)sc2c1, the activity change is reported as -88% (active). CCOC(=O)[C@]12CCCC=C1N(CCC1=CCCCC1)C(=O)[C@H](CC(=O)NCCCCc1ccccc1)C2 gave an activity change of -17.5%. Molecule CCc1ccc(OCC2c3cc(OC)c(OC)cc3CCN2C(C)=O)cc1 (centres undefined) has an activity change of -10.3%. With C/C=C/c1ccc(OCC(O)CN2CCCCCCC2)c(OC)c1 (centres undefined) the activity change was -53.6% (active). In the case of COc1ccc(-c2ccc3c(c2)[C@@H]2C[C@H](N(C)S(=O)(=O)c4ccccc4)[C@H]([C@H](C)O)C(=O)N2CC3)cc1, the activity change is reported as -14.6%. In the case of S=C(NCC1CCCO1)N1CCN(c2ccc(Cl)c(Cl)c2)CC1 (centres undefined), the activity change is reported as -64.9% (active). For CCCC(=O)N1CCC1(C)C(=O)NCc1ccc(C(C)C)cc1 (centres undefined), the activity change was -18%. In the case of Cc1csc(NC(=O)C2=COCCO2)n1, the activity change is reported as -3.32%. Oc1ccc(-n2nnnc2SCc2c(F)cccc2Cl)cc1 gave an activity change of -11.4%. With Cc1ccc(SC(CC(=O)c2ccc(C(C)(C)C)cc2)C(=O)O)cc1 (centres undefined) the activity change was -93.8% (active). COCCNC(=O)CSc1nc2sccc2c(=O)n1-c1ccccc1 gave an activity change of 14%. Molecule Cc1nnc(NC(=O)CCCOc2ccccc2)s1 has an activity change of 19.1%. With CCc1nc2c(OCCOc3ccccc3)cccn2c1N(C)C(=O)c1ccc(OC)cc1 the activity change was -0.0267%. For Cc1nnc(N(Cc2ccco2)C(=O)c2ccno2)s1, the activity change was -16.2%. Work on COc1ccc(NC(=O)C2Cc3c(-c4ccc(Cl)cc4)ccnc3O2)cc1 (centres undefined) yielded an activity change of -7.31%. Work on CCCC(=O)N1CCC1(C)C(=O)NCc1ccc(SC)cc1 (centres undefined) yielded an activity change of 21.3%. C=CCOc1ccc(Cl)cc1CNCCCN1CCOCC1 gave an activity change of -12.8%. Molecule Cc1ccccc1S(=O)(=O)N1[C@@H](c2cccc(Cl)c2)C(C(=O)OC(C)(C)C)=CC[C@H]1c1ccc(Cl)cc1 has an activity change of -7.69%. With COc1cccc(CNc2nc(NCc3ccccc3OC)nc3ccsc23)c1 the activity change was -75.5% (active). With CONC(=O)c1cc(OCC(F)(F)F)ccc1OCC(F)(F)F the activity change was -0.808%. CC(=O)Nc1ccc2c3c(ccc([N+](=O)[O-])c13)CC2 showed an activity change of 18.1%. NS(=O)(=O)c1ccc(CNC(=O)c2cc(S(=O)(=O)N3CCOCC3)ccc2N2CCCC2)cc1 showed an activity change of -15.8%. In the case of O=[N+]([O-])c1ccccc1/C=C/CN1CCC(O)CC1, the activity change is reported as 7.25%. With Cc1nn(CC(=O)Nc2ccc(F)cc2)c(=O)c2ccccc12 the activity change was -1.55%. Cn1cnnc1SCC(=O)Nc1ccc(N2CCOCC2)cc1 gave an activity change of 19.7%. For CC1CCN(C(=O)c2ccc(CSc3ccc(Cl)cc3)cc2)CC1, the activity change was -51.2% (active). Work on Cc1c(C(C)(C)O)[nH]c2ccc(C#N)cc12 yielded an activity change of 38.6%. With Cc1ccc(Nc2nc(Cl)c(C=O)s2)cc1 the activity change was -13.1%. Cc1cc2nc(-c3ccc(F)cc3)c(Cc3ccsc3)n2c(C)c1Br gave an activity change of 14%. Cc1nn(-c2ncc(C(F)(F)F)cc2Cl)c(=O)n1-c1ccccc1 gave an activity change of 24.1%. Molecule C/C=C/c1ccc(OCCOc2ccc(C=O)cc2OC)c(OC)c1 has an activity change of 3.9%. Molecule CC1(c2cccc(Br)c2)NC(=O)N(CC(=O)NCCC2=CCCCC2)C1=O (centres undefined) has an activity change of 1.79%. Molecule CCOC(=O)[C@]12CCCC=C1N(CCC1=CCCCC1)C(=O)[C@H](CC(=O)N1CCOCC1)C2 has an activity change of 12.3%. c1ccc2c(CCN3CCNC[C@H]3Cc3cccc4ccccc34)cccc2c1 showed an activity change of -12.9%. In the case of CC(=O)Nc1ccccc1C(=O)C(=O)Nc1ccc(F)cc1, the activity change is reported as 6.97%. CC1=C(C(=O)N2CCOCC2)CC(CC(=O)NCC2CCCCC2)C(=O)N1Cc1ccc(F)cc1 (centres undefined) gave an activity change of 3.54%. In the case of CCCCNC(=O)C[C@@H]1C[C@@]2(C(=O)OC)CC(C)(C)CC=C2N(Cc2ccco2)C1=O, the activity change is reported as -1.57%. With Cc1ccc(OCCNC(=O)c2cccc(S(=O)(=O)N3CCN(Cc4ccccc4)CC3)c2)cc1 the activity change was -14.6%.
